Compound activity deposited in PubChem BioAssay by National Center for Advancing Translational Sciences (NCATS).
Cycloheximide cs – counter-screen hit for Shiga toxin inhibitors, cycloheximide | 12% of 300,000 active | max response, % | cell reporter, cycloheximide protein synthesis inhibition counterscreen; in the data active means max response mostly above about 13%, no sharp cut-off; inactive means mostly below about 14%; further: read at 38.3 µM for the half of the compounds with a filed dose; 0% is about no effect
Pf growth 96h – P. falciparum growth inhibition at 96 hour, primary screen for plastid delayed-death inhibitors; P. falciparum luciferase reporter growth, 96 h; Potency, µM (series often up to 28.7 µM), without a hit: at the highest dose activity change, negative = inhibition, most hits filed as inhibitors; 6.9% of 320,000 active; AID 504834; further: potency means the concentration at half of the fitted maximal effect; on the % scale 0 is the no-effect control and ±100 the full control effect
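P. falciparum expressing integrated firefly luciferase grown in erythrocytes (2% hematocrit, 0.05% parasitemia final) with compounds for 96 hours at 37 C, 5% CO2. Growth inhibition read as loss of luminescence after adding luciferase detection reagent.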
Shiga toxin inh – inhibitors of Shiga toxin in Vero cells; Vero cells, Shiga toxin protein synthesis inhibition reporter; inhibition, % at 38.7 µM; 9.2% of 290,000 active; AID 2315; in the data active means inhibition mostly above about 28%, no sharp cut-off; inactive means mostly below about 43%; further: 0% is about no effect
Pf growth 48h – P. falciparum growth inhibition at 48 hours (one generation); P. falciparum luciferase growth in erythrocytes, 48 h; Potency, µM (titrated, usually from 28.7 µM), for inactives: at the highest dose activity change, negative = inhibition, actives largely listed as inhibitors; 5.9% of 310,000 active; further: potency means the concentration at half of the fitted maximal effect; on the % scale 0 is the no-effect control and ±100 the full control effect
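Read-out is firefly luciferase luminescence from an integrated reporter in P. falciparum, so falling signal marks reduced parasite growth. Infected erythrocytes were at 2% hematocrit and 0.1% parasitemia (final) in Albumax-supplemented RPMI 1640.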
Sm TGR block – inhibitors of Schistosoma mansoni thioredoxin glutathione reductase | Potency, µM (highest dose often 114 µM), inactives show at the top dose activity change, negative = inhibition, hits mostly inhibitors | purified TGR, DTNB reduction, TNB absorbance 405 nm | 3% of 360,000 active | Q962Y6; further: potency means the concentration at half of the fitted maximal effect; on the % scale 0 is the no-effect control and ±100 the full control effect; nearly all actives have a fitted effect of over 60% in size
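TGR 20 nM + NADPH 100 uM (dispensed conc.), cpd preinc 15 min RT; start with NADPH (500 uM addition) then DTNB (15 mM addition). Kinetic TNB absorbance, 405 nm filter. Four-parameter Hill fit across titration.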
NS1 inh – blocks influenza NS1 protein function; Potency, µM (top dose mostly 46.1 µM), for the others: at the highest dose activity, positive = more growth; 0.4% of 270,000 active; AID 2326; calls by dose curve; further: potency means the concentration at half of the fitted maximal effect; actives are rising curves; nearly all actives have a fitted effect of over 50% in size
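OD600 was taken as the measure of yeast growth restored by compound in an NS1-expressing S. cerevisiae strain. Cells had been washed out of glucose medium and diluted 1:100 into galactose -URA medium, pH 6.0.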
The depositor's hits bear a star; i = inactive; ? = inconclusive; nt = not tested or not shown; + = active, no number. Only some compounds are listed: those with a hit (about 21% of all), similar ones and a draw of the others. Unless noted, the call rests on the fitted dose curve; in most records, active means well fitted curve in the direction sought with a large enough effect; inconclusive means small, poorly fitted or top-dose-only effect, or another doubt; inactive means no such curve, though single readings can be large; an effect the other way counts as inactive or inconclusive.

SMILES	Cycloheximide cs	Pf growth 96h	Shiga toxin inh	Pf growth 48h	Sm TGR block	NS1 inh
CCC(NC(=O)CCc1nnc(-c2cc(C)on2)o1)C12CC3CC(CC(C3)C1)C2 (stereo not given)	18*	9%	30	?	5%	-16%
COc1ccc2[nH]c(=O)c(CN(Cc3nnnn3Cc3ccco3)C3CCCCC3)cc2c1	7	5.2µM*	-1	?	56µM*	?
CC(C)CCNC(=O)c1csc2c1CCCCC2	47*	-12%	55*	23%	5%	nt
CC(=O)c1ccc(OCc2cc(C(=O)N3CCN(c4ccccc4)CC3C)no2)cc1 (stereo not given)	48*	-5%	53*	6%	-18%	1%
Cc1ccc(S(=O)(=O)Nc2cccc(C(=O)N3CCOCC3)c2)c(C)c1NS(C)(=O)=O	-2	?	0	18%	-1%	5%
Cc1cccnc1NC(=O)/C=C/c1ccc2c(c1)OCO2	50*	10µM*	85*	239%	5%	-7%
CCn1c(SCC(=O)NCc2ccccc2)nc2nc3c(cc2c1=O)CCCC3	-4	?	-9	-20%	4%	-3%
CCc1cc2cc(C)ccc2nc1SCC(=O)NNC(=O)c1ccco1	3	-28%	-4	?	14%	13%
COc1ccccc1CNc1ccc(-c2nc(-c3cccc(C)c3)no2)cc1[N+](=O)[O-]	nt	nt	nt	nt	2%	nt
Cc1cccc(NC(=O)C2CCCN(S(=O)(=O)c3c(C)nn(C)c3C)C2)n1 (stereo not given)	-2	12µM*	-2	-11%	-5%	-2%
Cc1ccc(NC(=O)CN2C(=O)C3CC=C(Cl)CC3C2=O)cc1 (stereo not given)	-1	11%	6	36%	1%	1%
Cc1ccc(-n2nc3c(c2NC(=O)c2ccc(Br)o2)CSC3)c(C)c1	1	-6%	-5	?	?	-7%
COc1ccc(NC2=NC(=S)N(c3ccccc3C)C23CCCCC3)cc1	-3	-74%	-3	nt	-12%	13%
COc1ccc(OC)c(/C=C/C(=O)Nc2cccc(S(=O)(=O)NC3=NCCCCC3)c2)c1	nt	?	nt	10µM*	0%	nt
c1cncc(-c2nnc(-c3cccs3)o2)c1	20*	?	58	52%	0%	-9%
CC(C)(C)c1cc(NC(=O)CCl)n(-c2ccccc2)n1	-1	?	-8	?	13µM*	-45%
CCOc1ccc2cc(C(=O)c3ccccc3)c(=O)oc2c1	33*	0%	+	130%	5%	3%
NS(=O)(=O)c1ccc(NC(=O)C(Sc2ccccc2)c2ccccc2)cc1 (stereo not given)	-5	?	-16	-15%	-6%	-4%
COc1ccc(C2C(=O)N(C3CCC(C)CC3)CC(=O)N2C2CCCCC2)cc1OC (stereo not given)	nt	nt	nt	nt	12%	nt
CC1CCCN(S(=O)(=O)c2ccc3c(c2)c(=O)nc2ccccn23)C1 (stereo not given)	-3	31%	8	?	-7%	9%
CC1CC(C)CN(C(=O)CN2C(=O)NC3(CCCCCCC3)C2=O)C1 (stereo not given)	nt	-4%	nt	-10%	-4%	nt
COc1ccc(N2CCN(c3cc(C)c4ccc(C)cc4n3)CC2)cc1	-1	0%	-12	-19%	-2%	nt
O=c1/c(=C/c2ccccn2)sc2nc3ccccc3n12	36*	153%	126*	176%	2%	-1%
COc1cccc(C2C(C(=O)Nc3cccnc3)=C(C)Nc3nc(SCc4ccccc4)nn32)c1 (stereo not given)	nt	nt	nt	nt	-1%	nt
O=C(CCS(=O)(=O)Cc1ccccc1)Nc1nncs1	-3	-2%	-6	?	?	-3%
SMILES	Cycloheximide cs	Pf growth 96h	Shiga toxin inh	Pf growth 48h	Sm TGR block	NS1 inh
CC1=CC(C)(C)N(C(=O)CCl)c2cc(C)ccc21	0	?	-4	-8%	?	-2%
O=S(=O)(c1cccc(Cl)c1)N1CN(CC2CCCO2)c2nc3ccccc3nc21 (stereo not given)	9	?	-6	?	0%	6%
O=C(NCc1ccccc1F)C1CCCN(C(=O)N2CCOc3ccccc32)C1 (stereo not given)	nt	nt	nt	nt	7%	nt
Cc1ccc(-c2nc(SCC(=O)NCc3ccco3)c3c(=O)n(C)c(=O)n(C)c3n2)cc1	nt	nt	nt	nt	7%	nt
O=C(NCc1ccco1)c1ccc2c(c1)N(Cc1ccc(Cl)cc1)CCS2	8.3*	?	45*	?	?	2%
COc1ccc(Nc2ncc(C(=O)Nc3cc(Cl)c(OC)cc3OC)c3ccccc23)cc1	nt	nt	nt	nt	-11%	nt
O=C(Nc1ccccc1)c1cc2n(n1)C(C(F)(F)F)CC(C1CC1)N2 (stereo not given)	36*	21%	58*	33%	-14%	-6%
Cc1ccc(S(=O)(=O)CC(=O)Nc2ncc([N+](=O)[O-])s2)cc1	-2	26%	-4	-6%	-23%	-12%
COc1cccc(/C=N/Nc2ccc([N+](=O)[O-])cc2)c1O	33*	5%	76*	34%	4%	-5%
CCOC(=O)c1ccc(NC(=O)CC2C(=O)N(c3ccc(F)cc3)C(=O)N2CCC(C)C)cc1 (stereo not given)	13	5.9µM*	21	nt	?	3%
C/C(=C\C(=O)c1ccccc1)Nc1ccc2c(c1)OCO2	37*	?	50*	167%	-16%	13%
CCCC12CN3CC(CCC)(CN(C1)C3c1ccco1)C2=O (stereo not given)	5	0%	-8	8%	5%	-2%
COc1cccc(-c2nn(-c3ccc(C)cc3)cc2C(=O)NCC(c2cccs2)N2CCOCC2)c1 (stereo not given)	nt	?	nt	3.3µM*	-18%	nt
O=c1c2cc(N3CCOCC3)ccc2[nH]c(=S)n1CCCN1CCCCCC1	-3	25%	-7	?	?	13%
COc1ccc(C(=O)Nc2ncccc2C)cc1S(=O)(=O)N1CCOCC1	nt	54%	nt	22%	4%	nt
CCC(CC)C(=O)Nc1cccc(C(=O)Nc2ccc(S(=O)(=O)Nc3ccc(C)cc3)cc2)c1	-4	?	-5	?	7%	8%
COc1cc(NC(=O)CCc2nnc3ccc(N4CCN(c5cccc(OC)c5)CC4)nn23)cc(OC)c1	2	3.3µM*	-6	2%	1%	21%
CCOc1ccc(CCNC(=O)COC(=O)Cn2nc(C)c([N+](=O)[O-])c2C)cc1OCC	nt	-1%	nt	0%	-2%	nt
Cc1cccc(N(C)C(=O)Cn2c(=O)oc3cc(S(=O)(=O)N4CCCCC4)ccc32)c1	nt	nt	nt	nt	-6%	nt
O=C(N/N=C/c1ccccn1)C1CC1	-4	25%	-14	nt	18%	7%
COC(=O)c1[nH]c2ccc(Br)cc2c1NC(=O)CN1CCN(C2CCCCC2)CC1	-9	2.6µM*	-28	?	-19%	-6%
Cc1cccc(NC(=O)NCCN2C(=O)C3C4C=CC(C4)C3C2=O)c1 (stereo not given)	17	12µM*	41	nt	14%	-7%
Cc1onc(-c2c(F)cccc2Cl)c1C(=O)NC1CC1	-3	21%	-10	13%	?	7%
CC1CSc2nc3sc4c(c3c(=O)n21)CCCC4 (stereo not given)	22*	23%	26	7%	0%	-17%
CCCCOc1ccc(S(=O)(=O)N2CCN(c3ccccc3OCC)CC2)cc1	nt	nt	nt	nt	3%	nt
Cc1nc2c(-c3ccccc3)c(C)nn2c(C)c1CCC(=O)Nc1ccccc1F	nt	nt	nt	nt	6%	nt
